mHTT-CaM PPI inh: mHTT-calmodulin interaction abrogation; AlphaScreen His-mHTT/GST-CaM binding, luminescence; inhibition, % at 15 µM; 190,000 compounds, 3.6% hits; P42858;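 note: 0% = both proteins with DMSO and 100% = one protein alone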
Target sequence (P42858 whole entry, looked up, stated change not applied): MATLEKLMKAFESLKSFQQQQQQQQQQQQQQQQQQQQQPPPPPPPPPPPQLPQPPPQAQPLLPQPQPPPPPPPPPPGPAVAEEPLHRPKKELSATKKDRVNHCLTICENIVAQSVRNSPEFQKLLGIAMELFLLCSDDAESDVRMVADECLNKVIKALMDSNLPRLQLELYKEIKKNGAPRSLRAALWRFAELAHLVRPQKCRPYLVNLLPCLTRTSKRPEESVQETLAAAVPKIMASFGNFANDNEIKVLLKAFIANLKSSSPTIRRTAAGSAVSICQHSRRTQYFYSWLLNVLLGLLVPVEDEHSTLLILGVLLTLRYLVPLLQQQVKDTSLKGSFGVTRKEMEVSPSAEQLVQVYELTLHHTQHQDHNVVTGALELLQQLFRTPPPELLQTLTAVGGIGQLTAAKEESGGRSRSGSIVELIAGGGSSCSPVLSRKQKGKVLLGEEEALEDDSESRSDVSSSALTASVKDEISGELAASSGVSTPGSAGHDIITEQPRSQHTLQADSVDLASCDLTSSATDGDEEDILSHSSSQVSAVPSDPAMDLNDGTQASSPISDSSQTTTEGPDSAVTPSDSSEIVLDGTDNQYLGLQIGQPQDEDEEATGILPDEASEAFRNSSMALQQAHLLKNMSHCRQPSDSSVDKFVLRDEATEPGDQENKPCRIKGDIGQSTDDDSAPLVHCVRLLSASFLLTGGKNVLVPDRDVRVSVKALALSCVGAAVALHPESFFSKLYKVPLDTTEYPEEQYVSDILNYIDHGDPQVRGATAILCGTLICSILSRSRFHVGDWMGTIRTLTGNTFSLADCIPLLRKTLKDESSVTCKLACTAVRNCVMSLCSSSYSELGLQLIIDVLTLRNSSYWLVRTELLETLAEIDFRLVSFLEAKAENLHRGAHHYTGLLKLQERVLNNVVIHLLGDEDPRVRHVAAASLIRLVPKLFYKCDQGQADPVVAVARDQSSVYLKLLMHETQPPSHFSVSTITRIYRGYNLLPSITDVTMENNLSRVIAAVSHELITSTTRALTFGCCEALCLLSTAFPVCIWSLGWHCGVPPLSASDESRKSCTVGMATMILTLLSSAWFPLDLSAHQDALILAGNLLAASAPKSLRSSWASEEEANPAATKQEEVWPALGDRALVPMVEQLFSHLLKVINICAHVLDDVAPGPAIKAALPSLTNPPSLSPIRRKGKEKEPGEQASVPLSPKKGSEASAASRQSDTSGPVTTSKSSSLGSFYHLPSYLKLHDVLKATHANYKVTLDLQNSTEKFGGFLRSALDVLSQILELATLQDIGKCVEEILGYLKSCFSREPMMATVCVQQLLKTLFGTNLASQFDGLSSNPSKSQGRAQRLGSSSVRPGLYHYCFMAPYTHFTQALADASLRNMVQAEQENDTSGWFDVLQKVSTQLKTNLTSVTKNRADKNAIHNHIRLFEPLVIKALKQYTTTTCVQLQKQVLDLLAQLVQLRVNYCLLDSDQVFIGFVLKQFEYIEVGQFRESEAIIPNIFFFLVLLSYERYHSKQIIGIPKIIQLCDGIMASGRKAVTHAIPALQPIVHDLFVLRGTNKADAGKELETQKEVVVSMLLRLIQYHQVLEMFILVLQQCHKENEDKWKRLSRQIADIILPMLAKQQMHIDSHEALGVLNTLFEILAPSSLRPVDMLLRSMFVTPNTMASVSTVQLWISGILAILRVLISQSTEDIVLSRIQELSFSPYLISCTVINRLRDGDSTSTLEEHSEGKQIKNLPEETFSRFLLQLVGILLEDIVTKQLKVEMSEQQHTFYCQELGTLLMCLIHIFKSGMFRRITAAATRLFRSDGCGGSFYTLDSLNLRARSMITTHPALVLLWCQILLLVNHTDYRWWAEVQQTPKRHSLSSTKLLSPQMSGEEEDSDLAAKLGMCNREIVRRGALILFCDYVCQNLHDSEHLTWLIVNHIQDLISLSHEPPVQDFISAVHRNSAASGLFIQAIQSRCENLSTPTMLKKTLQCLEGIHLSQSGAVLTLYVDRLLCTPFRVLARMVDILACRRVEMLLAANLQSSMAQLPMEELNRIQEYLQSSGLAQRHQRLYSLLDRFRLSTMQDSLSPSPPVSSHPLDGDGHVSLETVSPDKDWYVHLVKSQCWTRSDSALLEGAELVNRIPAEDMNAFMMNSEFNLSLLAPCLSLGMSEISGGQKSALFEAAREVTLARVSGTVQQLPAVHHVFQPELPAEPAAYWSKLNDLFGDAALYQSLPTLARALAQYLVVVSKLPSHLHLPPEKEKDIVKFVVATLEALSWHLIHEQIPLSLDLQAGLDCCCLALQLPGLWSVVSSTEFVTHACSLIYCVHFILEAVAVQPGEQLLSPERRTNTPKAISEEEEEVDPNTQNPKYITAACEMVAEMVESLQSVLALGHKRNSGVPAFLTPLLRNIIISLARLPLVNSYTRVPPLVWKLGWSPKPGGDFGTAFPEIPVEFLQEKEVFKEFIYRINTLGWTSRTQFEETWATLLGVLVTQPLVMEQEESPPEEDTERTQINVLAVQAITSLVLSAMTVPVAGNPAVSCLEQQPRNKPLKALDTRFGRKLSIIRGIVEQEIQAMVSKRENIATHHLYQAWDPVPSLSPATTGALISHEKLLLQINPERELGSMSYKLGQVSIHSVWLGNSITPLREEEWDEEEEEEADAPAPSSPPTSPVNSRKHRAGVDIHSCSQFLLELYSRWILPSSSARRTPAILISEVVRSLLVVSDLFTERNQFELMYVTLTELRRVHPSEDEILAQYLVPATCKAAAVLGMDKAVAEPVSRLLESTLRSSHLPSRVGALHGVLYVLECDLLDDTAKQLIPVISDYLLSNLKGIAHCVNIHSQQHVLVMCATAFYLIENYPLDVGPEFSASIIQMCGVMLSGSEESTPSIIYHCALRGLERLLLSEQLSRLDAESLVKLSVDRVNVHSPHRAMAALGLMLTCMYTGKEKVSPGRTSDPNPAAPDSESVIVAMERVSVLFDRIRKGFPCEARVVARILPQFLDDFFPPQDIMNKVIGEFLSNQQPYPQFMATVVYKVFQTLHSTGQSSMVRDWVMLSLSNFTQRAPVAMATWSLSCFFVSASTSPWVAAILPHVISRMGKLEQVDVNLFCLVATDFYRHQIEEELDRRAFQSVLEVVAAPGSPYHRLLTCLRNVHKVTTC
Pf apPOL inh: Pf-apPOL DNA polymerase inhibition; Recombinant Pf-apPOL, molecular beacon fluorescence, 1.5 h; inhibition, % at 10 µM; 210,000 compounds, 0.25% hits; AID 1794808
* hit, by the source's call; i = inactive; . = not tested or not shown; ! = repeats disagree. Most compounds without a hit are left out; they make up all but 3.5% or so of the library. Cut-off read from the data, not from the text of the source: active = inhibition above about 50%; inactive = the rest.

SMILES	mHTT-CaM PPI inh	Pf apPOL inh
COc1ccc(C)cc1NC(=O)c1cc(C)n(CCN(C)C)c1C	51*	3
COc1cccc(C2=NC(C(C)C)NC(c3cc(Br)ccc3O)C2)c1 (stereo unspecified)	81*	-2
CN(C)c1ccc(C(CNC(=O)C(=O)NCC2CCCO2)N2CCc3ccccc32)cc1 (stereo unspecified)	65*	0
Cc1cccc(N(CC(=O)Nc2ccccc2Cl)S(=O)(=O)c2ccccc2)c1C	-8	-8
NC(=O)NC(c1ccccc1)c1ccc(F)cc1 (stereo unspecified)	-3	-8
CC(=O)N1CCc2[nH]c3ccc(C(=O)N4CCN(C(C)C)CC4)cc3c2C1	14	-3
COc1cccc(Oc2coc3cc(OC(=O)c4ccccc4)ccc3c2=O)c1	-1	-13
Cn1nc(C(=O)NCc2ccc3c(c2)OCO3)c2c1CCN(C(=O)Cc1cccs1)C2	54*	-5
Cc1ccc(OCC(=O)Nc2cccc([N+](=O)[O-])c2)cc1C	2	-14
O=C1c2ccccc2NC(c2ccc(Cl)cc2Cl)N1O (stereo unspecified)	32	-4
Cc1ccc(CNC(=O)Cc2cn(C)c3ncccc23)cc1	-15	2
COC(=O)c1ccccc1S(=O)(=O)Cc1ccc(OC)c(OC)c1	.	3
COc1cc(/C=N/O)c([N+](=O)[O-])cc1OC	i	.
COc1cccc(C2=NC(c3ccc(F)cc3)NC(c3ccc(OC)cc3O)C2)c1 (stereo unspecified)	53*	-5
CCOC(=O)C1CCN(c2nc(-c3cccc(C)c3)nnc2C)CC1	58*	-1
Cc1ccc(C2C3=C(CC(C)(C)CC3=O)N=C3c4ccccc4C(=O)C32)cc1 (stereo unspecified)	62*	30
CCCc1nn(-c2ccc(Cl)c(Cl)c2)c(CC)c1C(=O)N1CCOCC1	67*	-5
COc1ccc(-n2c(C)ccc2C)c(N)c1	54*	-2
COc1ccc(C2=NN(C(=O)CN3CCOCC3)C(c3ccccc3Cl)C2)cc1 (stereo unspecified)	21	-5
Cc1cc(C)n(-c2nc(C)nc(N)n2)n1	1	7
Cn1cccc1-c1cc2n(n1)CCCN2C(=O)CCC(=O)NCCCN1CCOCC1	10	0
Cc1ccc(-n2nc3c(c2NC(=O)C2CCCCC2)CS(=O)(=O)C3)c(C)c1	1	0
COc1ccccc1C(=O)Nc1c2c(nn1-c1ccc(C)cc1)CSC2	14	-8
COc1ccc(CN2CN3Cc4cc(F)ccc4C3CS2(=O)=O)cc1 (stereo unspecified)	-4	-7
O=C(O)CN1C(=O)C(=O)c2ccccc21	3	2
SMILES	mHTT-CaM PPI inh	Pf apPOL inh
COc1cc(C2C(C#N)=C(N)Oc3n[nH]c(-c4ccc(Cl)s4)c32)ccc1O (stereo unspecified)	60*	-2
COc1ccc(C2CC(=O)Oc3c(C(CCN4CCOCC4)c4cc(OC)c(OC)c(OC)c4)c(OC)cc(OC)c32)cc1 (stereo unspecified)	0	-4
O=C(O)CC1c2ccccc2Oc2ccccc21	-6	-1
COc1ccccc1/C=C1\C(=O)Nc2ccc(Cl)cc21	24	-1
Cc1ccc(C)c(Cc2c(C)nc(C)nc2N2CCN(C(=O)C3CCOC3)CC2)c1 (stereo unspecified)	38	3
CC(=O)c1c(C(C)=O)c(C)n(Cc2ccc(Cl)cc2)c1C	53*	-11
O=C(NC1CCCCCCC1)C1c2ccccc2C(=O)N1Cc1ccc2c(c1)OCO2 (stereo unspecified)	-3	-9
CSC(=NS(=O)(=O)c1ccccc1)N1CCN(c2c(C#N)cccc2C#N)CC1	.	-2
COc1ccc(OC)c(C2C=C(Nc3ccccc3)C(=O)N2c2ccccc2)c1 (stereo unspecified)	5	-7
O=C(NCCc1ccccc1)N1CCc2c(nc3cc[nH]n3c2=O)C1	-5	2
N#CC1=C(N)Oc2n[nH]c(-c3ccc(Cl)c(Cl)c3)c2C1c1cccc(O)c1 (stereo unspecified)	100*	0
CC(/C=C/c1ccc(Br)cc1)=C\C(=O)O	-3	-4
O=C(CSc1cn(Cc2ccc(F)cc2)c2ccccc12)Nc1ccccc1	29	7
Cn1c(=O)c(Sc2ccccc2)c(O)c2ccccc21	.	-2
COc1ccc(OC)c(Nc2nc(C)nc3sc(C)cc23)c1	52*	-14
CCCc1nnsc1C(=O)NC1CC(=O)N(C2CC2)C1 (stereo unspecified)	-18	-1
C=CCN1C(=O)C(O)(CC(=O)c2ccc(C)cc2C)c2ccccc21 (stereo unspecified)	60*	-2
Cn1nc(COCc2ccc(F)cc2Cl)c2c1CCN(C(=O)Nc1ccccc1F)C2	27	-1
CCOc1ccc(C(Nc2ccccn2)c2ccc3ccc(C)nc3c2O)cc1C (stereo unspecified)	75*	25
COc1ccc(C)cc1NC(=O)C1CC(=O)N(CCc2c[nH]c3ccc(Cl)cc23)C1 (stereo unspecified)	14	-2
CS(=O)(=O)N1CCN(c2ccc([N+](=O)[O-])c(Sc3nnnn3-c3ccccc3)c2)CC1	-4	-4
CCN(CC)c1ccc(CNC(=O)c2ccc3[nH]c4c(c3c2)CN(C(C)=O)CC4)cc1	69*	0
O=C1c2cccnc2C(=O)N1c1ccc(N2C(=O)c3cccnc3C2=O)c(Cl)c1	63*	0
CCc1ccc(C(=O)N2CC3CC(NS(C)(=O)=O)C2C3)cc1 (stereo unspecified)	1	-5
O=C(Nc1ccc(Cl)c(Cl)c1)c1ccc(F)c(S(=O)(=O)NCc2ccc(F)cc2)c1	0	-7
SMILES	mHTT-CaM PPI inh	Pf apPOL inh
O=C(Nc1cccc(Cl)c1)c1cc2ccccc2o1	-46	7
CN1C(=O)C(=O)C(=C(O)c2ccc(Cl)cc2)C1c1ccc(F)cc1 (stereo unspecified)	-5	-1
O=C1CC(c2ccc3c(c2)OCO3)CC2=C1C(c1ccc(C(F)(F)F)cc1)Nc1ccccc1N2 (stereo unspecified)	62*	2
CC1=NN(c2ccc(Br)cc2)C(=O)/C1=C/c1ccc(-c2ccc3c(c2)C(=O)NC3=O)o1	6	-1
O=C(NCc1ccccc1)c1nnn(-c2ccccc2Cl)c1-c1cccnc1	0	-2
O=C(Cc1ccccc1Cl)Nc1nnc(C2CC(=O)N(c3ccccc3)C2)o1 (stereo unspecified)	51*	0
CCn1ncc(Cl)c1C(=O)N1CCCC1c1cccc(F)c1 (stereo unspecified)	0	-4
COc1cc(C(c2c(C)[nH][nH]c2=O)c2c(C)[nH][nH]c2=O)ccc1O	6	0
O=C(NCCO)/C(=C\c1ccc2c(c1)OCO2)NC(=O)c1ccc(Br)cc1	0	2
CCSc1ccccc1C(=O)Oc1coc(CSc2nccn2C)cc1=O	3	0
COCCN1COc2ccc3c(=O)c(-c4ccccc4OC)c(C)oc3c2C1	-7	2
c1ccc(-c2noc(-c3cc(N4CCOCC4)nc4ccccc34)n2)cc1	-16	-4
CCOC(=O)N1CCN(C(=O)Nc2ccc3snnc3c2)CC1	-2	1
N#Cc1c(N)nc(SCC(=O)c2ccc(Br)cc2)c(C#N)c1-c1ccccc1	-8	-12
COc1cc2c(cc1OC)C(c1ccccc1[N+](=O)[O-])NCC2 (stereo unspecified)	-1	-5
Cc1ccc(C2CC(C(F)(F)F)n3ncc(C(=O)Nc4ccccc4C)c3N2)cc1 (stereo unspecified)	18	0
O=C(c1ccco1)N1CCCC(c2ccnc(Nc3ccccc3)n2)C1 (stereo unspecified)	22	-4
Cn1c(C(=O)NC2CC2)cc2c1CCN(Cc1ccc(F)cc1)C2	22	-2

Source: PubChem BioAssay (University of Kansas High Throughput Screening Laboratory)
